Results from PubChem BioAssay (EPA / NIEHS).
Activity calls are given as the source filed them. How the source made its calls: active means hit-call score of the fitted dose curve at least 0.9, where 1 is the maximum; inactive means score below 0.9.

Experiment: CEETOX_H295R_11DCORT: CeeTox H295R High-throughput Steroidogenesis Assay for 11-Deoxycortisol (11DCORT) (AID 2283432);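 on AC50: 11-deoxycortisol secreted into the medium measured by LC-MS/MS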
Settings: actives raise or lower the signal
Experimental: CEETOX_H295R is a cell-based, multiplexed-readout assay that uses H295R, a human adrenal gland cell line, with measurements taken at 48 hours after chemical dosing in a 96-well plate.CEETOX_H295R_11DCORT is one of 23 assay component(s) measured or calculated from the CEETOX_H295R assay. It is designed to make measurements of hormone induction, a form of inducible reporter, as detected with absorbance signals by HPLC-MS-MS technology.Data from the assay component CEETOX_H295R_11DCORT was analyzed into 1 assay endpoint. This assay endpoint, CEETOX_H295R_11DCORT, was analyzed with bidirectional fitting relative to DMSO as the negative control and baseline of activity. Using a type of inducible reporter, gain or loss-of-signal activity using HPLC-MS-MS was used to understand synthesis of 11-Deoxycortisol in H295R cell line at 48hr of chemical exposure. To generalize the intended target to other relatable targets, this assay endpoint is annotated to the steroid hormone intended target family, where the subfamily is glucocorticoids.
Cell culture and media preparation procedures were conducted in accordance with OECD Test No. 456 guidelines, with minor modifications. H295R cells (ATCC CRL-2128) were expanded for 5 passages and frozen in batches in liquid nitrogen. Prior to the steroidogenesis assay, H295R cells were thawed and passed at least 4 times. The maximum passage was 10. Cells were maintained in a 1:1 mixture of DMEM/F12 supplemented with 5ml/L ITS+ Premix (BD Bioscience) and 12.5 ml/L Nu-Serum (BD Bioscience). After seeding cells into 96-well plates at 50-60% confluency, cells were allowed to adhere overnight. Prior to chemical testing, culture medium was replaced with 175 uL medium containing 10 uM forskolin to stimulate steroidogenesis for 48 hours. Following prestimulation, forskolin medium was replaced with medium containing test chemical solubilized in DMSO (ensuring a final concentration of 0.1% DMSO). Test chemicals were incubated for 48 hours, then the medium was removed and split into 2 vials containing approximately 75uL each, and stored at -80 C prior to hormone analysis. For steroid quantification, media samples were shipped to OpAns, LLC (Durham, NC) on dry ice, and samples were thawed to room temperature prior to liquid-liquid extraction. Steroid hormones were extracted from media samples using methyl tertbutyl ether (MTBE). An extra derivatization with dansyl chloride was included for estrogen (estrone and estradiol) detection only. Steroid hormones were separated by HPLC, eluted using a reverse phase C18 gradient with electrospray positive ionization, followed by quantification by tandem mass spectrometry (MS/MS). Data were acquired on a MassHunter Workstation Acquisition version B03.01 (Agilent Technologies, Inc.) and processed using MassHunter Quantitative Analysis for QQQ. Accuracy was determined for each hormone analyte from 3 standards to determine upper and lower limits of quantification (ULOQ and LLOQ, respectively) using a 7-point standard curve. Precision and accuracy of the extraction and quantification methods were calculated as the percent relative standard deviation (%RSD) of the spiked standards and percent spiked standard recovered, respectively. The goal was to achieve 100% accuracy (i.e., recover all spiked-in standard at quantification with minimal loss during run time) and good precision (i.e., have %RSD <15% to ensure reproducibility). Test medium was removed following chemical exposure, and cell viability was evaluated in the same wells by MTT. MTT procedures were as follows: after removal of test medium, 500 uL of 0.5 mg/ml of 3-[4,5-dimethylthiazol-2-y]2,5-diphenyltetrazoliumbromide solution was added to the cells. Following a 4-hour incubation at 37 C and 5% CO2 to allow formazan-crystal formation, the MTT solution was removed and blue formazan salt crystals were solubilized using 500uL anhydrous isopropanol with shaking for 20 minutes. […]
In the case of `Oc1ccccc1O`, the outcome is reported as “inactive”. With `CC(=O)[C@@]1(O)CC[C@H]2[C@@H]3CCC4=CC(=O)CC[C@]4(C)[C@H]3CC[C@@]21C` the AC50 was 8.94 µM (active). With `O=C1c2c(O)cccc2Cc2cccc(O)c21` the AC50 was 50 µM (active). With `Cc1cc(Cc2ccc(N)c(C)c2)ccc1N` the AC50 was 34.9 µM (active). With `O=C(O)CN(CC(=O)O)CC(=O)O` the outcome was “inactive”. With `Nc1nc(Cl)nc2c1ncn2[C@H]1C[C@H](O)[C@@H](CO)O1` the outcome was “inactive”. In the case of `CN(C)C(=O)NC1(c2ccccc2)CCN(CCC[C@]2(c3ccc(Cl)c(Cl)c3)CCCN(C(=O)c3ccccc3)C2)CC1`, the outcome is reported as “inactive”. For `CCCCc1nc2cccnc2n1Cc1ccc(-c2ccccc2-c2nnn[nH]2)cc1`, the outcome was “inactive”. For `Oc1ccc(O)cc1`, the outcome was “inactive”. With `O=C(Oc1ccccc1)c1cccc(C(=O)Oc2ccccc2)c1` the AC50 was 36.4 µM (active). In the case of `S=c1[nH]c2ccccc2s1`, the outcome is reported as “inactive”. With `CC1=C(C)S(=O)(=O)CCS1(=O)=O` the outcome was “inactive”. In the case of `CC(C)(O)c1ccc(CNC(=O)c2cccnc2Oc2ccc(F)cc2)cc1`, the outcome is reported as “inactive”. With `O=C1NC(=O)C(c2ccccc2)(c2ccccc2)N1` the outcome was “inactive”. In the case of `COc1ccc(C(=O)Nc2nc3ccccc3c(NCc3ccccc3)c2C#N)cc1`, the outcome is reported as “inactive”. For `CCN(CC)CCOc1ccc(C(=C(Cl)c2ccccc2)c2ccccc2)cc1`, the AC50 was 0.104 µM (active). With `CCCCCCCCCC[N+](C)(C)[O-]` the AC50 was 28.5 µM (active).
